What was measured:
Assay in all cases: log2 ratio of Biotin-Ahx-Ub-VS probe labelling (fragment/DMSO); higher = less target engagement (more negative = stronger competition), active = hit call of the paper (q ≤ 0.05, log2 ratio ≤ -1)
Settings in all cases: compound concentration: 200 uM; treatment time: 3 h
[1] = molecular target: USP34 (UniProt Q70CQ2)
Method in brief: (§1)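 Labelled DUBs from HEK293T lysate were NeutrAvidin-enriched, digested with LysC and trypsin, and run by diaPASEF LC-MS/MS. Before that, each 495 µg sample in Tris/CHAPS/IGEPAL buffer with protease inhibitors was treated in triplicate with fragment at 200 µM or vehicle for 3 h, then with Biotin-Ahx-Ub-VS at 0.5 µM final for 1 h. Values are average log2 ratios of fragment over vehicle by unpaired t-test, based on global-median-normalised Spectronaut label-free quantities from proteins with ≥2 unique peptides.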

[2] = molecular target: T1, USP36 (UniProt Q9P275)
T1 sequence (whole entry): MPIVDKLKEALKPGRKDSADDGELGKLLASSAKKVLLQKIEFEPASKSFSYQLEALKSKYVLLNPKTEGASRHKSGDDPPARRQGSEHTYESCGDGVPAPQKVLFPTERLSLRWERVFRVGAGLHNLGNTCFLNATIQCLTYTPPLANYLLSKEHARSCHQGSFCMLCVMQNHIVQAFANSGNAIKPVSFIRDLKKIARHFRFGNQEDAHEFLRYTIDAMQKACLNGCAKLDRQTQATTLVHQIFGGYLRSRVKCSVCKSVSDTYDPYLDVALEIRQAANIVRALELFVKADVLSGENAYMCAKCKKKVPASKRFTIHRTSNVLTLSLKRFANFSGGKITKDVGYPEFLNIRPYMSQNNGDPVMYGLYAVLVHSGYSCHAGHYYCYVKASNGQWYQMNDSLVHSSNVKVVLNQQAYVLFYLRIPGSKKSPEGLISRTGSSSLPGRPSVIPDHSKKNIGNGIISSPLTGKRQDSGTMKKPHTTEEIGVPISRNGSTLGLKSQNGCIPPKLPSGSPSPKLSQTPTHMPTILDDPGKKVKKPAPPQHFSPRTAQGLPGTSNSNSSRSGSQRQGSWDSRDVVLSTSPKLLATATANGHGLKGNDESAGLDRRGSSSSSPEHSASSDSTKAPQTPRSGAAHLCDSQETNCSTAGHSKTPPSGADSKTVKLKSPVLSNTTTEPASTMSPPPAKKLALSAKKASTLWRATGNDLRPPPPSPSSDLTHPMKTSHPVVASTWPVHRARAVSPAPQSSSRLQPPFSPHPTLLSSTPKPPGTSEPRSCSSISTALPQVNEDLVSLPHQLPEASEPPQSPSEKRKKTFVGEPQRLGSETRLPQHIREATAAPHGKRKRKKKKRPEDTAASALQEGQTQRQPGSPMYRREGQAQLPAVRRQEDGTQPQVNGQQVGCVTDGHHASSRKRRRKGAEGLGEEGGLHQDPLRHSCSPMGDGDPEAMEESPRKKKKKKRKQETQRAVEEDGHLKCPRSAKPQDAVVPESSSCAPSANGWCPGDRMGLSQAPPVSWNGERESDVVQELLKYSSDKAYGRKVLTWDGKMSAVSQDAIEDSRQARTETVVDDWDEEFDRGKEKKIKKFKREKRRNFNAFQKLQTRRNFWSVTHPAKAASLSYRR
Method in brief: as §1

[3] = molecular target: T2, USP38 (UniProt Q8NB14)
T2 sequence (whole entry): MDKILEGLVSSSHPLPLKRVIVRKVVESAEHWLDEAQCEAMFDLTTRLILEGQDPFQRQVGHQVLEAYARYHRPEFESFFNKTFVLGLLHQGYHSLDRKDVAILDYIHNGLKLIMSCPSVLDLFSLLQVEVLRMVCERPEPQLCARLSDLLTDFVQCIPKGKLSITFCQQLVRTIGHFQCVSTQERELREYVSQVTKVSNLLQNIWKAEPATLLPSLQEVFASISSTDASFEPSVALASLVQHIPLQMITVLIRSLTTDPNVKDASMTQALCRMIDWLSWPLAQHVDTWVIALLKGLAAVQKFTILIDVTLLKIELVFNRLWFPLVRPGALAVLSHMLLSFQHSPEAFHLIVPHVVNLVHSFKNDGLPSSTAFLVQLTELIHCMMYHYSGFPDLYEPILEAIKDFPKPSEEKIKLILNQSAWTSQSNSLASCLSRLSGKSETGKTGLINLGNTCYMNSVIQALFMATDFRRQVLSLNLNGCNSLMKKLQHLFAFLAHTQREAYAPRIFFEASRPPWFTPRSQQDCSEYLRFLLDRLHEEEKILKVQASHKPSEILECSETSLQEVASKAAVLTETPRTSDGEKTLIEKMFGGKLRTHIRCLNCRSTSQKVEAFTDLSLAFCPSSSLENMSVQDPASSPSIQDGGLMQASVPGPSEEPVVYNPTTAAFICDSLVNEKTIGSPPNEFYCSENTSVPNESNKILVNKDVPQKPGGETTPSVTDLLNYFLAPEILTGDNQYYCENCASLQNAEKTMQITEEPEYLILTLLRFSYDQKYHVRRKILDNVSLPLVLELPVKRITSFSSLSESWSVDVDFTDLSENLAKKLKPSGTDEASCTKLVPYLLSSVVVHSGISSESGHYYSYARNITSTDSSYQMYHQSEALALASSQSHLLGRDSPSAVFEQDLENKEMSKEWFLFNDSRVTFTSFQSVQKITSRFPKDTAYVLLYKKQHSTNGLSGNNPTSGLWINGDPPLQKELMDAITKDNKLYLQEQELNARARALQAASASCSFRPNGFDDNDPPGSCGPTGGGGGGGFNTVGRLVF
Method in brief: as §1

[4] = molecular target: T3, USP39 (UniProt Q53GS9)
T3 sequence (whole entry): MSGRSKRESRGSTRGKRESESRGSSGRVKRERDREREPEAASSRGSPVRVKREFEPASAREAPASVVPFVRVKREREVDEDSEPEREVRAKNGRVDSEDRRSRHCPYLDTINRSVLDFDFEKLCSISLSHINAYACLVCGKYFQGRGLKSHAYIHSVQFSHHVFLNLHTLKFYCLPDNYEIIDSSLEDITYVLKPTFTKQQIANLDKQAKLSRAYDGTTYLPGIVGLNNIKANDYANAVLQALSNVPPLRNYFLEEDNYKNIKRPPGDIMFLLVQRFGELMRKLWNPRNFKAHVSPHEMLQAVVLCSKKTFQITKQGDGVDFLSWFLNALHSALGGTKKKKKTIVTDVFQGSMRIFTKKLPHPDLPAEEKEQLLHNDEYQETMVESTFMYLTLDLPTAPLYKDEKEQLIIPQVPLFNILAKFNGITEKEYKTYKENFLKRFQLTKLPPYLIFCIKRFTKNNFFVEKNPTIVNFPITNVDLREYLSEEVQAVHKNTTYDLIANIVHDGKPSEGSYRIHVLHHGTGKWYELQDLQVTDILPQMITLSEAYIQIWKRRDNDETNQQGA
Method in brief: as §1

[5] = molecular target: T4, USP4 (UniProt Q13107)
T4 sequence (whole entry): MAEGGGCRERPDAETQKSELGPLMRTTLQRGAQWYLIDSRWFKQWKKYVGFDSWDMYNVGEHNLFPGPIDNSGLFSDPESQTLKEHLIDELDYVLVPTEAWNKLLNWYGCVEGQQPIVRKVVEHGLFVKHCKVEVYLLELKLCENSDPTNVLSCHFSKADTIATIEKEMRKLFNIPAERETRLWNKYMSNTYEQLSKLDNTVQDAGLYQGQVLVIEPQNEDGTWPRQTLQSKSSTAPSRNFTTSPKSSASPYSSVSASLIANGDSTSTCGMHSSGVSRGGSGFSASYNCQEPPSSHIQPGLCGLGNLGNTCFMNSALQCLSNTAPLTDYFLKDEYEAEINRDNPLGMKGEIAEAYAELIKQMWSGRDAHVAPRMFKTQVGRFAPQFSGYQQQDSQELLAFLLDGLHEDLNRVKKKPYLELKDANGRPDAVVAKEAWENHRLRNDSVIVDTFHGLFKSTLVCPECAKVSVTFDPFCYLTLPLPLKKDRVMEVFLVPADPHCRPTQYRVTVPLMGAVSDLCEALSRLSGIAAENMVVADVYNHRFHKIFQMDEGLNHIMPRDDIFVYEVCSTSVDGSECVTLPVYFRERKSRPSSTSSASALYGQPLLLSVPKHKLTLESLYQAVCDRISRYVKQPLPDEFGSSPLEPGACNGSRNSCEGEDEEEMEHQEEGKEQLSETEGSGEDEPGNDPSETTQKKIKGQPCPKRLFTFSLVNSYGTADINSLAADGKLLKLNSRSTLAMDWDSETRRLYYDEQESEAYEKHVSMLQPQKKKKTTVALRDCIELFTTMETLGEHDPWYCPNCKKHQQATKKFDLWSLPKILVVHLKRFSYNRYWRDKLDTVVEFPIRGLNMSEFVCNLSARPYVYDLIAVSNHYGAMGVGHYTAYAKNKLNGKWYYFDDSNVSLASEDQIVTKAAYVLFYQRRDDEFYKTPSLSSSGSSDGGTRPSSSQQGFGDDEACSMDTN
Method in brief: as §1

Measured: log2 ratio of Biotin-Ahx-Ub-VS probe labelling

Chain of USP34 (Q70CQ2 whole entry, the tested form may be a part): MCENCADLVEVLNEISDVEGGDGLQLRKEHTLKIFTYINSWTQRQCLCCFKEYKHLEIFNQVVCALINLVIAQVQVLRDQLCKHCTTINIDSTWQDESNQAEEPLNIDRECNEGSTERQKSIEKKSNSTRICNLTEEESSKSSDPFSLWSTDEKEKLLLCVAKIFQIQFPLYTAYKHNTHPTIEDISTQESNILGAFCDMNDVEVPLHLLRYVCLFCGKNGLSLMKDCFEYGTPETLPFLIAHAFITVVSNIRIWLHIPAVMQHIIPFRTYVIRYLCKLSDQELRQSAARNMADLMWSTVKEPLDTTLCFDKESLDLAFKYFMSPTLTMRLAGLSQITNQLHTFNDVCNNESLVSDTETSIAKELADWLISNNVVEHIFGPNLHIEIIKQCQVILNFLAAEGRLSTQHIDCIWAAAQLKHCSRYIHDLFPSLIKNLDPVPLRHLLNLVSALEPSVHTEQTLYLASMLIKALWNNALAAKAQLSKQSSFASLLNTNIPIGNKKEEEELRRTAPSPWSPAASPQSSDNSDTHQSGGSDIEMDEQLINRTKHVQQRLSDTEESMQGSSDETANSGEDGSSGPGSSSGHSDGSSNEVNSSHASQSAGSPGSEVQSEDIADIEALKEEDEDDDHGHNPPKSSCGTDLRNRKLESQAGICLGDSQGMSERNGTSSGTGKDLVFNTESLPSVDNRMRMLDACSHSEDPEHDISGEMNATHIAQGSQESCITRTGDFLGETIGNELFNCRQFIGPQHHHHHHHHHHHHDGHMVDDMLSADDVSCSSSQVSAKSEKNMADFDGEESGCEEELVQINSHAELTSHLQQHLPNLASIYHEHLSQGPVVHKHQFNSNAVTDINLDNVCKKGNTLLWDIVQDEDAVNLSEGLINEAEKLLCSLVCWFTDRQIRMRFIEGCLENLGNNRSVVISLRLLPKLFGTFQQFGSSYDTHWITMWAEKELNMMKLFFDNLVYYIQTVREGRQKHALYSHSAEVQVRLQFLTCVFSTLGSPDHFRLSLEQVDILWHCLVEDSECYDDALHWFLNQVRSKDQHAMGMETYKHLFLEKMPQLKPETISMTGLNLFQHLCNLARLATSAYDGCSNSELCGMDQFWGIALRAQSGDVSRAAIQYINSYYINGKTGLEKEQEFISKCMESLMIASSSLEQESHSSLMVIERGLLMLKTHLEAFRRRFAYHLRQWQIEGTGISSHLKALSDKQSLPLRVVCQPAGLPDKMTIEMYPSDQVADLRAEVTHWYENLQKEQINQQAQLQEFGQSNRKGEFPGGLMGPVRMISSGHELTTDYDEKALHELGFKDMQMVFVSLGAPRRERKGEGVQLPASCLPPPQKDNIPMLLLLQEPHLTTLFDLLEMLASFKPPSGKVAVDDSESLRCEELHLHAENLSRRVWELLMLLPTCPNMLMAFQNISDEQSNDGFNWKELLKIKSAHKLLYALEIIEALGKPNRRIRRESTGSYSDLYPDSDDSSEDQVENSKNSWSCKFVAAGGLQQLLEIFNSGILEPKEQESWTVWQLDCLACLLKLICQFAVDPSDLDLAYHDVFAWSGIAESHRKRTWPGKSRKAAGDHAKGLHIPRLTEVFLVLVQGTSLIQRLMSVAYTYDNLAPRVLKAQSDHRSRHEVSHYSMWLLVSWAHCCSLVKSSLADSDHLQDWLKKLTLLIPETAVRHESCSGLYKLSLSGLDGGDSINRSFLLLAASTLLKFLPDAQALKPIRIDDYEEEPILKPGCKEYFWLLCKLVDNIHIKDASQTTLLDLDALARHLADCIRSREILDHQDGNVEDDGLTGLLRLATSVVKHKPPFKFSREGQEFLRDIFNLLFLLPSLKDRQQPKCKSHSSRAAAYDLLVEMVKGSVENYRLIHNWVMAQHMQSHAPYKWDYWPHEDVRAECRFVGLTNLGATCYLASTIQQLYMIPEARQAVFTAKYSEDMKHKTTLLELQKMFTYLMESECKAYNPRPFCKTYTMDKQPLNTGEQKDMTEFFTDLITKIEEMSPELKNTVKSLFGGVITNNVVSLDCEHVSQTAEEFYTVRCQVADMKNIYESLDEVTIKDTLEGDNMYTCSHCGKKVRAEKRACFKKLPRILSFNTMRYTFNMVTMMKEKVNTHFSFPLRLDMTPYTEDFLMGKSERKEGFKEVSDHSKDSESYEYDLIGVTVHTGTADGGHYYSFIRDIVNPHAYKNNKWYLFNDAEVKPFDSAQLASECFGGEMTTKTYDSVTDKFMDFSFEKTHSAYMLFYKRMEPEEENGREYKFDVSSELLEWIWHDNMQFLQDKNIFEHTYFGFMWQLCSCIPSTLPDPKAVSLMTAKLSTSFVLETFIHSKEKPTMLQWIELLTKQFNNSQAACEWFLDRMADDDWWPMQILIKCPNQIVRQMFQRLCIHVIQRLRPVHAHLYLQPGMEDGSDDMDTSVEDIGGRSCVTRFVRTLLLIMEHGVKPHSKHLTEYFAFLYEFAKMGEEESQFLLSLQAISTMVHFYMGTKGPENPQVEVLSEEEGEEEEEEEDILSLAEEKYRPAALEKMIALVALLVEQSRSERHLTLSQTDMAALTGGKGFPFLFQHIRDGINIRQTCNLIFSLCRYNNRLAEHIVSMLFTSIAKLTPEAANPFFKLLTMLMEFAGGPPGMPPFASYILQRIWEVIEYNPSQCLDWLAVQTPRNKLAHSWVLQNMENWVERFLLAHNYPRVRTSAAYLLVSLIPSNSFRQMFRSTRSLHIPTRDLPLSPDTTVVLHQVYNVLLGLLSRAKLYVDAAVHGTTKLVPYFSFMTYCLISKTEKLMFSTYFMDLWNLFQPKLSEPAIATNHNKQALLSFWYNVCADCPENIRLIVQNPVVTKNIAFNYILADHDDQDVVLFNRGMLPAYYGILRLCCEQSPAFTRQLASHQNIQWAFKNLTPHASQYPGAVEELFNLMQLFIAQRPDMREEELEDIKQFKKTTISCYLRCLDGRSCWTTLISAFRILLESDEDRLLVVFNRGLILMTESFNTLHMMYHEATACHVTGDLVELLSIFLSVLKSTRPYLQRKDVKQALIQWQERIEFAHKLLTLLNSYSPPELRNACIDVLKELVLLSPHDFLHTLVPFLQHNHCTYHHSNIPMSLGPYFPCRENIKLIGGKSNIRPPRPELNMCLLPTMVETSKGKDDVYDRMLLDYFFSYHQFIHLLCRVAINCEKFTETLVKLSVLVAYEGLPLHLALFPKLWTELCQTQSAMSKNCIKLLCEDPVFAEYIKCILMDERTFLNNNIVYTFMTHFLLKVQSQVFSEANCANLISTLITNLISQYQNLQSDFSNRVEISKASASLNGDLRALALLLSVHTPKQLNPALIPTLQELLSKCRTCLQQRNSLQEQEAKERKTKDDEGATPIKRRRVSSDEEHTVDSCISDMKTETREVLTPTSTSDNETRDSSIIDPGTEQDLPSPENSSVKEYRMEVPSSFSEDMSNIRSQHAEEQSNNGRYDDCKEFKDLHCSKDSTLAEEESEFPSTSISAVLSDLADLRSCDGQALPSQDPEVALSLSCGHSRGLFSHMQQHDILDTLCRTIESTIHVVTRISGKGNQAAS

N#Cc1ccccc1N1CCN(C(=O)CCl)CC1
inactive: [1] -0.549 | [2] -0.232 | [3] -0.312 | [4] 0.399 | [5] -0.61

— the supplement of paper PMC11732987, “Enantioselective OTUD7B fragment discovery through chemoproteomics screening and high-throughput optimisation” (Communications Chemistry, 2025)
